Source: PubChem BioAssay (National Center for Advancing Translational Sciences (NCATS))
Shown are actives, neighbours in structure and some others; about 0.63% of the full set was active somewhere.
GAA inh: qHTS Assay for Inhibitors of Human alpha-Glucosidase as a Potential Chaperone Treatment of Pompe Disease; purified human GAA, 4-MU-alpha-glucoside fluorescence; AID 1466, 2008; Potency, µM (titrated, usually from 76.9 µM), for the others: top-dose activity change, negative = inhibition, most hits filed as inhibitors; hit rate 0.005% among 200,000;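 also: plate controls were uninhibited enzyme wells for no effect and no-enzyme background for full effect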
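Fluorescence at Ex 365/Em 440 nm from 4-methylumbelliferone reported enzyme activity after 20 min at room temperature. Reactions used 4 nM enzyme and 400 uM substrate at pH 5.0; curves fitted with the Hill equation.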
GALK inhibitor: qHTS Assay for Inhibitors of Human Galactokinase (GALK); hit rate 0.007% among 270,000; P51570; Potency, µM (top dose mostly 57.5 µM), for the others: top-dose activity change, negative = inhibition, most hits filed as inhibitors; Purified GALK, Kinase-Glo residual ATP luminescence
Target sequence (P51570 whole entry, looked up): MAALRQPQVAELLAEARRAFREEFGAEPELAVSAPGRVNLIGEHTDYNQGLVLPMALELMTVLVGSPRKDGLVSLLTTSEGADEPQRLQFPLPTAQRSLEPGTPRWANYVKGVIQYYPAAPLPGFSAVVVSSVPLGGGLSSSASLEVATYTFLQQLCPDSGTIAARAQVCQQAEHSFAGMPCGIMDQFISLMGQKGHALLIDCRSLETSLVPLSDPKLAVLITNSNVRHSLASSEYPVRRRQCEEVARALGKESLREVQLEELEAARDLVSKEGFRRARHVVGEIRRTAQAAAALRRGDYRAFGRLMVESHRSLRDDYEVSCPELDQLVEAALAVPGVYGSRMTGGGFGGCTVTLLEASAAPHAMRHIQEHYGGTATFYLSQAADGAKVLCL
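Compounds were pin-transferred into ATP buffer (35 uM final), then GALK plus galactose (5 nM, 100 uM final) was added. After 1 h at room temperature, Kinase-Glo Plus was added and luminescence read after 10 min.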
GAA glycogen: qHTS Assay for Inhibitors and Activators of Human alpha-Glucosidase Cleavage of Glycogen; hit rate 0.38% among 300,000; recombinant GAA, glycogen substrate, Amplex Red glucose oxidase fluorescence; Potency, µM (highest dose often 76.4 µM), without a hit: at the highest dose activity change, negative = inhibition, actives largely listed as inhibitors; Lysosomal alpha-glucosidase (Homo sapiens), P10253; AID 2100, 2009;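 also: 0% = full enzyme reaction and -100% = no-enzyme basal signal; the screen sought inhibitors and activators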
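Recombinant human alpha-glucosidase (4 nM final) hydrolysed bovine liver glycogen (30 ug) for 40 min at 37 C in pH 5.0 citrate/phosphate with 0.01% Tween-20. Released glucose detected by glucose oxidase/Amplex Red, Ex 573/Em 610 nm. Compounds up to 77 uM; AC50 from Hill fits.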
PKM2 act: qHTS Assay for Activators of Human Muscle isoform 2 Pyruvate Kinase; Pyruvate kinase PKM (Homo sapiens), P14618; purified PKM2, Kinase-Glo ATP luminescence, activation; response scale: 0% is enzyme alone, no compound; Potency, µM (doses to about 57.5 µM), inactives show at the top dose activation, actives largely listed as activators; hit rate 0.34% among 260,000; AID 1631, 2009; also: nearly all actives have a fitted effect of over 55% in size
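ATP formation by purified human PK-M2, quantified via coupled luciferase luminescence after 1 h at room temperature with 0.1 mM ADP and 0.5 mM PEP final.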
GAA spleen mod: qHTS Assay for Inhibitors and Activators of Human alpha-Glucosidase From Spleen Homogenate; Lysosomal alpha-glucosidase (Homo sapiens), P10253; human spleen homogenate, 4-MU-alpha-glucoside fluorescence; Potency, µM (titrated, usually from 79.9 µM), without a hit: at the highest dose activity change, negative = inhibition, most hits filed as inhibitors; hit rate 0.006% among 240,000;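 also: 0% = enzyme with vehicle and -100% = no enzyme basal signal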
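Compounds were titrated against alpha-glucosidase in spleen homogenate at pH 5.0, with 1 mM 4-methylumbelliferyl substrate for 40 min at 37 C. Reactions were quenched with pH 10 NaOH/glycine and fluorescence measured.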
* marks the source's active call; other numbers are inactive results; ? = inconclusive; . = not tested or not shown; [ ] = dose if it differs, or a comment. Calls follow the shape of the dose curve; as a rule, active = well fitted curve in the direction sought with a large enough effect; inconclusive = small, poorly fitted or top-dose-only effect, or another doubt; inactive = no such curve, though single readings can be large; an effect the other way counts as inactive or inconclusive. Unless noted, % is scaled to controls: 0 for no effect and ±100 for the full control effect; potency is read from the fitted curve at half-maximal effect.

SMILES	GAA inh	GALK inhibitor	GAA glycogen	PKM2 act	GAA spleen mod
O=[N+]([O-])c1cc(C(F)(F)F)ccc1NCCc1c[nH]c2ccc(O)cc12	-8%	1%	9.9µM*	?	-6%
O=C(c1cccc2cccc(O)c12)N1CCCCC1	5%	0%	25µM*	-3%	2%
COc1ccc(CC(=O)Nc2ccc(S(=O)(=O)Nc3nccs3)cc2)cc1	.	6%	-1%[76.3 µM]	14µM*	.
COc1ccc2c(CC(=O)N3CCN(S(=O)(=O)c4cccs4)CC3)coc2c1	-12%	1%	-2%	22µM*	-16%
CCC(=Nc1ccccc1OC)C1=C(O)CC(c2ccccc2)CC1=O (centres undefined)	2%	0%	-1%	1%	1%
COc1ccc(-c2nc3ccc(C)cn3c2Nc2ccc3c(c2)OCO3)cc1	.	.	18µM*	.	.
COc1ccc(COC(=O)C2=C(C)NC(=O)NC2c2cc(OC)ccc2OC)cc1 (centres undefined)	.	-2%	1%[76.3 µM]	-4%	.
CCCOc1ccc(C2=NC(c3ccc(F)cc3)=Nc3ccc(OC)cc3N2)cc1	.	.	12%[76.3 µM]	.	.
CCCNC[C@H](O)COc1ccccc1C(=O)CCc1ccccc1	.	.	.	.	6%
Cc1c(CNCCc2ccc(S(N)(=O)=O)cc2)c(C(=O)O)c(C)n1Cc1ccc(Cl)cc1	.	.	50µM*	.	.
CCn1c(N)c(C(=O)NCc2ccc3c(c2)OCO3)sc1=S	-14%	0%	1%	5µM*	5%
Cc1nn(C)c(Sc2ccccc2N)c1[N+](=O)[O-]	7%	-1%	-26%	11µM*	0%
CN1CCN(C(=O)Cn2c(-c3cccs3)cc3ccccc32)CC1	.	.	-1%[76.3 µM]	.	.
COc1ccc(S(=O)(=O)N2CCCN(S(=O)(=O)c3ccc(OC)cc3C)CC2)c(C)c1	-6%	0%	7%	8.9µM*	-8%
O=C(Nc1cccc(Cl)c1)OCC#CCCl	.	.	.	.	-1%
Cn1c(SCC(=O)Nc2ccc(Cl)cn2)nnc1C1CC1	.	-1%	-7%[76.3 µM]	0%	.
CNC(=S)Nc1ccc(Nc2ccccc2)cc1	7%	-2%	25µM*	2%	-2%
O=C(COc1ccc(F)cc1)Nc1ccc2nc(SCC(=O)N3CCOCC3)sc2c1	.	.	-5%[76.3 µM]	.	.
COc1cc(Cl)c(NC(=O)CN2C(=O)c3cccnc3Sc3ccccc32)c(OC)c1	.	.	-1%[76.3 µM]	.	.
CC(=O)C1=C(c2ccccc2)NC(=S)NC1c1ccc(O)c(O)c1 (centres undefined)	4%	-5%	3.2µM*	20%	-1%
O=C(Oc1cccc2c(O)cccc12)c1ccccc1	-11%	-3%	28µM*	1%	-2%
Cc1nnc2sc(SCc3ccccc3)nn2c1=O	-2%	0%	0%	?	4%
Cc1cc(NC(=O)CSc2nc3c(cc2C#N)CCCC3)no1	5%	2%	10%	?	12%
Cc1ccc2nc(-c3ccc(Cl)s3)c(Nc3ccc4c(c3)OCCO4)n2c1	.	.	-17%[76.3 µM]	.	.
O=C(CSCc1ccccc1Cl)NN=C1CCCCCC1	-10%	-2%	1%	7%	-4%
SMILES	GAA inh	GALK inhibitor	GAA glycogen	PKM2 act	GAA spleen mod
CC1=C(C(=O)Nc2ccc(Cl)cc2)C(c2ccc(C(F)(F)F)cc2)n2nnnc2N1 (centres undefined)	.	.	8%[76.3 µM]	.	.
CC(=O)NNS(=O)(=O)c1ccccc1[N+](=O)[O-]	-13%	0%	19%	-3%	-4%
CCOC(=O)CNC(=O)c1cc2c(=O)n3cccc(C)c3nc2n1C	.	.	3%[76.3 µM]	.	.
COc1ccc(/C=N/Nc2nonc2N)cc1OC	0%	3%	16µM*	9%	3%
CCOc1ccc(CNC(=O)CCCn2c(=O)c3cccn3c3ccc(F)cc32)cc1	.	.	13%[76.3 µM]	.	.
COc1cccc(-c2csc(-c3c(N)c(C(=O)c4ccccc4)n4ccccc34)n2)c1	.	.	8%[76.3 µM]	.	.
COc1ccc(CNC(=O)c2nn(-c3ccccc3C)nc2CO)cc1	.	.	-8%[76.3 µM]	.	.
c1ccc(CCNc2c3c(nc4ncnn24)CCC3)cc1	2%	5%	4%	25µM*	-5%
COCCN1CCc2nc(SCC(=O)Nc3ccc(C)c(Cl)c3)[nH]c(=O)c2C1	.	.	4%[76.3 µM]	.	.
CCOC(=O)c1cc(-c2ccc(N)cc2)sc1N	?	-2%	14µM*	4%	2%
O=C(O)CCc1ccccc1OC(=O)c1ccccc1	.	5%	2%	-3%	-1%
Nc1cc(Br)c(N)c(Br)c1	4%	3%	32µM*	2%	-3%
CCOc1ccc(N(CC)C(=O)Cn2cnc3sc(C)c(S(=O)(=O)N4CCN(c5ncccn5)CC4)c3c2=O)cc1	.	.	6%[76.3 µM]	.	.
COc1ccc(S(=O)(=O)N2CCN(C(=O)NCc3ccc(C)cc3)CC2)cc1	.	1%	-23%	7.1µM*	.
CC(=O)c1ccc(NC(=O)C2=CC(c3ccc(C)cc3)=NS(=O)(=O)N2C)cc1	.	.	-13%[76.3 µM]	.	.
Oc1ccc(N2CCN(C(c3cccnc3)c3nnnn3Cc3ccccc3)CC2)cc1 (centres undefined)	1%	-3%	16µM*	-13%	3%
CC(C)(C)c1cc(CNC2CS(=O)(=O)C[C@@H]2O)cc(C(C)(C)C)c1O (some centres undefined)	7%	-1%	16µM*	5%	4%
COC(=O)c1cccc(-n2c(CCC(=O)O)ccc2-c2cccs2)c1	-9%[15.4 µM]	0%	-26%	18µM*	0%
Nc1c(-c2nc(-c3ccccc3)cs2)c2ccccn2c1C(=O)c1ccc2c(c1)OCO2	.	.	-3%[76.3 µM]	.	.
CCOc1cc(/C=C2/C(=O)ON=C2C)ccc1OCc1ccccc1F	11%	0%	0%	16µM*	3%
CCOC(=O)C1CCCN(C(=S)Nc2ccc(Nc3ccccc3)cc2)C1 (centres undefined)	-14%	2%	40µM*	-13%	-11%
C=CCNC(=S)Nc1ccc(N(C)C)cc1	-5%	-2%	3.1µM*	4%	-2%
O=C(NCc1ccccn1)C(=O)NN=C1CCCCCCC1	-8%	5%	32µM*	-8%	2%
Cc1cccc2nc(-c3ccco3)c(Nc3ccc4c(c3)OCO4)n12	-3%	1%	?	15%	4%
Cc1nn(C)c(N)c1[N+](=O)[O-]	-4%	.	0%	?	-7%
